PubChem BioAssay AID1159580 (chemical genetic matrix, 2015)
Where “and” joins values, the source holds several entries; their conditions need not be identical. Equal entries are not always repeated. Out of some 5,500 compounds screened, about 2,000 (36%) were called active. Inconclusive results (about 18%) are left out. Cut-off read from the data, not from the text of the source: active = normalized growth mostly below about 0.91 (no sharp cut-off); inconclusive = no clear call, values can overlap the other calls; inactive = mostly above about 0.92. This is one part of the list.

Assay: chemical genetic growth profiling, strain panel (AID 1159580);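 note: tested at 20 µM; growth read once vehicle control cultures reached saturation at 30 °C; 1 = growth at the plate median or of vehicle wells; lower values mean less growth of the strain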
Details: S. cerevisiae deletion strains, growth OD

Measured: normalized growth

N=c1nc(N2CCCCC2)cc(N)n1O
inactive: locus YAL013W, strain DEP1, stronger effect = lower value 0.981 and 0.989 | locus YAL021C, strain ccr4, stronger effect = lower value 0.989 | locus YAL026C, strain drs2, stronger effect = lower value 1 | locus YAL030W, strain snc1, stronger effect = lower value 0.984 | locus YAL040C, strain CLN3, stronger effect = lower value 1.03 | locus YBL061C, strain skt5, stronger effect = lower value 0.977 | locus YBR009C, strain hhf1, stronger effect = lower value 1 | locus YBR021W, strain FUR4, stronger effect = lower value 1.09 | locus YBR023C, strain chs3, stronger effect = lower value 0.985 | locus YBR171W, strain sec66, stronger effect = lower value 0.984 | locus YBR229C, strain ROT2, stronger effect = lower value 0.955 | locus YBR231C, strain swc5, stronger effect = lower value 1 | locus YBR279W, strain paf1, stronger effect = lower value 0.992 | locus YCL011C, strain gbp2, stronger effect = lower value 0.963 | locus YCL016C, strain dcc1, stronger effect = lower value 0.97 | locus YCL029C, strain bik1, stronger effect = lower value 0.99 | locus YCL061C, strain MRC1 (second series), stronger effect = lower value 1 | locus YCL061C, strain MRC1, stronger effect = lower value 0.991 | locus YCL069W, strain vba3, stronger effect = lower value 0.992 | locus YCR088W, strain abp1, stronger effect = lower value 0.989 | locus YDL005C, strain med2, stronger effect = lower value 0.997 | locus YDL035C, strain GPR1, stronger effect = lower value 0.98 | locus YDL040C, strain nat1, stronger effect = lower value 0.992 | locus YDL074C, strain BRE1, stronger effect = lower value 1.02 | locus YDL101C, strain DUN1, stronger effect = lower value 0.988 | locus YDL134C, strain PPH21, stronger effect = lower value 0.975 | locus YDL185W, strain tfp1, stronger effect = lower value 0.978 | locus YDL192W, strain arf1, stronger effect = lower value 0.983 | locus YDR001C, strain nth1, stronger effect = lower value 0.979 | locus YDR069C, strain doa4, stronger effect = lower value 0.996 | locus YDR101C, strain arx1, stronger effect = lower value 1.01 | locus YDR137W, strain rgp1, stronger effect = lower value 0.977 | locus YDR150W, strain NUM1, stronger effect = lower value 0.963 and 1.01 | locus YDR159W, strain sac3, stronger effect = lower value 1.04 | locus YDR162C, strain NBP2, stronger effect = lower value 0.968 | locus YDR195W, strain ref2 0.981 | locus YDR297W, strain sur2, stronger effect = lower value 0.981 | locus YDR318W, strain mcm21, stronger effect = lower value 1 | locus YDR334W, strain swr1, stronger effect = lower value 0.936 | locus YDR335W, strain msn5, stronger effect = lower value 0.979 | locus YDR363W, strain ESC2, stronger effect = lower value 0.979 | locus YDR388W, stronger effect = lower value 0.949 | locus YDR392W, strain spt3, stronger effect = lower value 0.964 | locus YDR502C, strain sam2, stronger effect = lower value 0.959 | locus YEL003W, strain gim4, stronger effect = lower value 0.992 | locus YEL037C, strain rad23, stronger effect = lower value 0.989 | locus YEL061C, strain CIN8 (second series), stronger effect = lower value 0.982 | locus YEL061C, strain CIN8, stronger effect = lower value 0.982 | locus YER002W, strain NOP16, stronger effect = lower value 1.02 | locus YER015W, strain faa2, stronger effect = lower value 0.985 | locus YER016W, strain bim1, stronger effect = lower value 0.998 | locus YER110C, stronger effect = lower value 0.955 | locus YER111C, strain swi4, stronger effect = lower value 0.987 | locus YER155C, strain BEM2 (second series), stronger effect = lower value 1.03 | locus YER155C, strain BEM2, stronger effect = lower value 1.01 | locus YER167W, strain BCK2, stronger effect = lower value 0.989 | locus YFR010W, strain ubp6, stronger effect = lower value 0.982 | locus YGL078C, strain dbp3, stronger effect = lower value 0.985 | locus YGL086W, strain mad1, stronger effect = lower value 0.961 | locus YGL167C, strain pmr1, stronger effect = lower value 0.985 | locus YGL173C, strain kem1, stronger effect = lower value 0.984 | locus YGL227W, strain vid30, stronger effect = lower value 0.996 | locus YGL240W, strain doc1, stronger effect = lower value 1 | locus YGL248W, strain PDE1, stronger effect = lower value 0.981 | locus YGL253W, strain hxk2, stronger effect = lower value 0.96 | locus YGR078C, strain PAC10, stronger effect = lower value 1 and 0.978 | locus YGR135W, strain pre9, stronger effect = lower value 0.99 | locus YGR229C, strain SMI1, stronger effect = lower value 1.01 | locus YGR252W, strain gcn5, stronger effect = lower value 0.867 | locus YHR013C, strain ard1, stronger effect = lower value 0.962 | locus YHR027C, strain rpn1, stronger effect = lower value 0.976 | locus YHR030C, strain SLT2, stronger effect = lower value 0.982 | locus YHR079C, strain IRE1 (second series), stronger effect = lower value 1 | locus YHR079C, strain IRE1, stronger effect = lower value 0.997 | locus YHR094C, strain hxt1, stronger effect = lower value 0.991 | locus YHR129C, strain ARP1, stronger effect = lower value 0.988 | locus YHR142W, strain chs7, stronger effect = lower value 0.971 | locus YHR200W, strain rpn10, stronger effect = lower value 0.993 | locus YIL066C, strain RNR3, stronger effect = lower value 0.975 | locus YIL073C, strain SPO22, stronger effect = lower value 0.94 | locus YIL125W, strain kgd1, stronger effect = lower value 0.985 | locus YIR030C, strain dcg1, stronger effect = lower value 0.982 | locus YJL092W, strain hpr5, stronger effect = lower value 0.988 | locus YJL095W, strain BCK1 (second series), stronger effect = lower value 0.986 | locus YJL095W, strain BCK1, stronger effect = lower value 1.01 and 0.985 | locus YJL115W, strain asf1, stronger effect = lower value 0.966 | locus YJL129C, strain trk1, stronger effect = lower value 1 | locus YJL134W, strain LCB3, stronger effect = lower value 0.978 | locus YJL154C, strain vps35, stronger effect = lower value 0.976 | locus YJL164C, strain tpk1, stronger effect = lower value 0.999 | locus YJL166W, strain qcr8, stronger effect = lower value 0.957 | locus YJL168C, strain set2, stronger effect = lower value 0.995 | locus YJL187C, strain SWE1 (second series), stronger effect = lower value 0.983 | locus YJL187C, strain SWE1, stronger effect = lower value 0.992 | locus YJR043C, strain POL32, stronger effect = lower value 1.02 | locus YJR066W, strain TOR1, stronger effect = lower value 0.932
